Experiments:
Assay in all cases: log2 ratio of Biotin-Ahx-Ub-VS probe labelling (fragment/DMSO); higher = less target engagement (more negative = stronger competition), active = hit call of the paper (q ≤ 0.05, log2 ratio ≤ -1)
Settings in all cases: compound concentration: 200 uM; treatment time: 3 h
USP19 = molecular target: T1, USP19 (UniProt O94966)
T1 sequence (whole entry): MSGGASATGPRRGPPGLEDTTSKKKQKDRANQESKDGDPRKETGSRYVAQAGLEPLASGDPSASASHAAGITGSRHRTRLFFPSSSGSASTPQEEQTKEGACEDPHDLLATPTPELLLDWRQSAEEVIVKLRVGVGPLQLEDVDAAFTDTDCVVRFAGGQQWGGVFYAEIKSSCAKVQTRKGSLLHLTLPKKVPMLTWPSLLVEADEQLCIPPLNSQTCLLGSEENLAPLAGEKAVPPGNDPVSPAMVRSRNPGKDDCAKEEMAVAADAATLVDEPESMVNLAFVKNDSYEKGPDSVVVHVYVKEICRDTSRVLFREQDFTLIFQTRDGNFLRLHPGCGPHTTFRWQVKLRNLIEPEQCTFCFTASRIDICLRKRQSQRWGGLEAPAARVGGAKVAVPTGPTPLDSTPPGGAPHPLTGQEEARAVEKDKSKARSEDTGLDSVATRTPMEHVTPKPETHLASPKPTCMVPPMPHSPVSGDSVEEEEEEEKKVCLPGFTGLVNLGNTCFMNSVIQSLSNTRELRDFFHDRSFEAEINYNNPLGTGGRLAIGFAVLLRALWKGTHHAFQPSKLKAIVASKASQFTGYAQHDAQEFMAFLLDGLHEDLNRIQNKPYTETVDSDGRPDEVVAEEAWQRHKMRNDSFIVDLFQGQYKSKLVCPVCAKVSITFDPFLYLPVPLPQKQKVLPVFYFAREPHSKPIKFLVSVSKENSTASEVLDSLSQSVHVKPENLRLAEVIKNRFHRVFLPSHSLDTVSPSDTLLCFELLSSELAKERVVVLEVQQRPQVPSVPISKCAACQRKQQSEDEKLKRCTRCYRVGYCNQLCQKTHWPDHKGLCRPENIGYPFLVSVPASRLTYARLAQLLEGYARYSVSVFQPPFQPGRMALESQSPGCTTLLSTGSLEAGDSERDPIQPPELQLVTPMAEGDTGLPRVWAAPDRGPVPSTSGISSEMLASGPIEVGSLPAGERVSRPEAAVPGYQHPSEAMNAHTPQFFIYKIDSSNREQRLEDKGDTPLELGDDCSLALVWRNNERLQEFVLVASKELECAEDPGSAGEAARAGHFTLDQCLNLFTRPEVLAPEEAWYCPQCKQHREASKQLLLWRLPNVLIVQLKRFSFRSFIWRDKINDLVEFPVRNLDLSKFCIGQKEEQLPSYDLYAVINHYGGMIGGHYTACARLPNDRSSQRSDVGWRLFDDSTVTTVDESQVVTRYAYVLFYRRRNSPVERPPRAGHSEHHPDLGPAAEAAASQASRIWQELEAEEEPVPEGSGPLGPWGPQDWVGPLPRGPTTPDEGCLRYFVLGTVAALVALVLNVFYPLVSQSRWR
Summary of the method: (§1)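 The table lists average log2 ratios of fragment over vehicle, from an unpaired t-test on global-median-normalised Spectronaut label-free quantities. Proteins with ≥2 unique peptides were used. Samples were HEK293T lysate (495 µg) treated in triplicate with fragment at 200 µM or vehicle for 3 h, then with Biotin-Ahx-Ub-VS (0.5 µM final) for 1 h, with labelled DUBs NeutrAvidin-enriched and run by diaPASEF LC-MS/MS.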

USP22 = molecular target: T2, USP22 (UniProt Q9UPT9)
T2 sequence (whole entry): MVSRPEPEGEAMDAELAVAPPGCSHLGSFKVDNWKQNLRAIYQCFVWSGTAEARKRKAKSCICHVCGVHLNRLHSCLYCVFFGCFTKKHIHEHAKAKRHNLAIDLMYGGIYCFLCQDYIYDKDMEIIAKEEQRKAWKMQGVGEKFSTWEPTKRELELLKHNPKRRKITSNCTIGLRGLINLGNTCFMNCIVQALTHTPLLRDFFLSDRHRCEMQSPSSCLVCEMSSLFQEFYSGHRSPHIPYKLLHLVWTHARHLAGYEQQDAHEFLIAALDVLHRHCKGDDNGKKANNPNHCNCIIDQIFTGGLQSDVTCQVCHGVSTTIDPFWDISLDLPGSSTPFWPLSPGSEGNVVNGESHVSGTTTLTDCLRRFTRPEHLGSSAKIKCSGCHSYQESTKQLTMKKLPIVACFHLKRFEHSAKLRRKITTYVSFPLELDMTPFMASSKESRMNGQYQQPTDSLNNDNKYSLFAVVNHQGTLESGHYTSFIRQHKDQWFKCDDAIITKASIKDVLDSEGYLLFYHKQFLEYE
Summary of the method: as §1

USP24 = USP24 (UniProt Q9UPU5)
Summary of the method: as §1

USP25 = molecular target: T3, USP25 (UniProt Q9UHP3)
T3 sequence (whole entry): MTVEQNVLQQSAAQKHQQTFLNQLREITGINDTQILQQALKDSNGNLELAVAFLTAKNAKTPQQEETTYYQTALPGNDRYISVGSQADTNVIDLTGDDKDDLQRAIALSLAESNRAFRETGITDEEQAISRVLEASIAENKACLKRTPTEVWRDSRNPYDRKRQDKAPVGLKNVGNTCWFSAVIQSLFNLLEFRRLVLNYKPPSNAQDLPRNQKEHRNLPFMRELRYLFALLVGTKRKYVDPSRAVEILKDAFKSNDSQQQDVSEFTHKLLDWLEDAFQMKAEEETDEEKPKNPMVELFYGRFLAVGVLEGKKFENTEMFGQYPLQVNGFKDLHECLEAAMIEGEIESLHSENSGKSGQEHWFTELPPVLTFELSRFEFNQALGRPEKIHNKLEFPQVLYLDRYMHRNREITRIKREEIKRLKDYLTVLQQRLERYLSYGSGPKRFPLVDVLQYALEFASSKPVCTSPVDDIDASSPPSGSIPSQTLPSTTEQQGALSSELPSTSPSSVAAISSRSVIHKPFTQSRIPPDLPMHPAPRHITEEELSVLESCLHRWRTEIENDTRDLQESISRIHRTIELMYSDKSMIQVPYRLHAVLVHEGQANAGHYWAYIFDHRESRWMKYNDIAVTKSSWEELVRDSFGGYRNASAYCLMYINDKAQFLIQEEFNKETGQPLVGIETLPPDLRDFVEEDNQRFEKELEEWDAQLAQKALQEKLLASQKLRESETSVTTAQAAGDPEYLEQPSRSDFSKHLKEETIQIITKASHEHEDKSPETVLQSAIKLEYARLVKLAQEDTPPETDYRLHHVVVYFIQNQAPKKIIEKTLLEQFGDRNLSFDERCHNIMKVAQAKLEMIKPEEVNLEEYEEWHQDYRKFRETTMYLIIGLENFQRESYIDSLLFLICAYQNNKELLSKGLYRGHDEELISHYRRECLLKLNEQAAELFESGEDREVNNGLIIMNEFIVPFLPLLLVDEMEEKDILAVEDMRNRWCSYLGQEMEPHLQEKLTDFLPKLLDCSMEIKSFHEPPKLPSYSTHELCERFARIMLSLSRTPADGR
Summary of the method: as §1

USP28 = molecular target: T4, USP28 (UniProt Q96RU2)
T4 sequence (whole entry): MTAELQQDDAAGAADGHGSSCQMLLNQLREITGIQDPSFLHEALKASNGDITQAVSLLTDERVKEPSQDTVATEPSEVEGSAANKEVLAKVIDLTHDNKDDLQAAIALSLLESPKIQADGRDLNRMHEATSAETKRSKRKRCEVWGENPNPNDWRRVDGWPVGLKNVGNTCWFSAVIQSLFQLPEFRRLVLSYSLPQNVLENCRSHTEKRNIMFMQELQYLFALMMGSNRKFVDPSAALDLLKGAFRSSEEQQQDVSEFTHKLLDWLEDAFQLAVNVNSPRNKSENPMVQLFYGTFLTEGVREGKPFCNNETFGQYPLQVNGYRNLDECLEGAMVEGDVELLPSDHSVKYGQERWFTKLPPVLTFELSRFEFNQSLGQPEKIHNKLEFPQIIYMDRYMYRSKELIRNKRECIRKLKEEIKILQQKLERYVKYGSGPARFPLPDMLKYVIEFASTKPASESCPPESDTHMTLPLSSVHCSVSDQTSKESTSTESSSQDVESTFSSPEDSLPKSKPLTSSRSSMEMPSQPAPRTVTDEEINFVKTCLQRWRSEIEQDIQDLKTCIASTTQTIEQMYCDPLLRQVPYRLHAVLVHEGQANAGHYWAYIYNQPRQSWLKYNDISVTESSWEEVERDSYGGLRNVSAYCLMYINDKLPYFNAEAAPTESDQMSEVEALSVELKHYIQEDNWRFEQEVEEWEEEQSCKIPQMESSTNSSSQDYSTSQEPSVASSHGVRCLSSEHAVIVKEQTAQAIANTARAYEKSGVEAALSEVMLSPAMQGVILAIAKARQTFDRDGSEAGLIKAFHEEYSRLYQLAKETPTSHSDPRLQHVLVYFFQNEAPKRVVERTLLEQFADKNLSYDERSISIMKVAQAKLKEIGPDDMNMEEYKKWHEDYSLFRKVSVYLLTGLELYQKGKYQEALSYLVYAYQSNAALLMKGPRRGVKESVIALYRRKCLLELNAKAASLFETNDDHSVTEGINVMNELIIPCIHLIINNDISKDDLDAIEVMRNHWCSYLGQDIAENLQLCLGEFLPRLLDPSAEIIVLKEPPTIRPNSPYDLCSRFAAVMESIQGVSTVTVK
Summary of the method: as §1

Measured: log2 ratio of Biotin-Ahx-Ub-VS probe labelling

USP24, sequence (Q9UPU5 whole entry): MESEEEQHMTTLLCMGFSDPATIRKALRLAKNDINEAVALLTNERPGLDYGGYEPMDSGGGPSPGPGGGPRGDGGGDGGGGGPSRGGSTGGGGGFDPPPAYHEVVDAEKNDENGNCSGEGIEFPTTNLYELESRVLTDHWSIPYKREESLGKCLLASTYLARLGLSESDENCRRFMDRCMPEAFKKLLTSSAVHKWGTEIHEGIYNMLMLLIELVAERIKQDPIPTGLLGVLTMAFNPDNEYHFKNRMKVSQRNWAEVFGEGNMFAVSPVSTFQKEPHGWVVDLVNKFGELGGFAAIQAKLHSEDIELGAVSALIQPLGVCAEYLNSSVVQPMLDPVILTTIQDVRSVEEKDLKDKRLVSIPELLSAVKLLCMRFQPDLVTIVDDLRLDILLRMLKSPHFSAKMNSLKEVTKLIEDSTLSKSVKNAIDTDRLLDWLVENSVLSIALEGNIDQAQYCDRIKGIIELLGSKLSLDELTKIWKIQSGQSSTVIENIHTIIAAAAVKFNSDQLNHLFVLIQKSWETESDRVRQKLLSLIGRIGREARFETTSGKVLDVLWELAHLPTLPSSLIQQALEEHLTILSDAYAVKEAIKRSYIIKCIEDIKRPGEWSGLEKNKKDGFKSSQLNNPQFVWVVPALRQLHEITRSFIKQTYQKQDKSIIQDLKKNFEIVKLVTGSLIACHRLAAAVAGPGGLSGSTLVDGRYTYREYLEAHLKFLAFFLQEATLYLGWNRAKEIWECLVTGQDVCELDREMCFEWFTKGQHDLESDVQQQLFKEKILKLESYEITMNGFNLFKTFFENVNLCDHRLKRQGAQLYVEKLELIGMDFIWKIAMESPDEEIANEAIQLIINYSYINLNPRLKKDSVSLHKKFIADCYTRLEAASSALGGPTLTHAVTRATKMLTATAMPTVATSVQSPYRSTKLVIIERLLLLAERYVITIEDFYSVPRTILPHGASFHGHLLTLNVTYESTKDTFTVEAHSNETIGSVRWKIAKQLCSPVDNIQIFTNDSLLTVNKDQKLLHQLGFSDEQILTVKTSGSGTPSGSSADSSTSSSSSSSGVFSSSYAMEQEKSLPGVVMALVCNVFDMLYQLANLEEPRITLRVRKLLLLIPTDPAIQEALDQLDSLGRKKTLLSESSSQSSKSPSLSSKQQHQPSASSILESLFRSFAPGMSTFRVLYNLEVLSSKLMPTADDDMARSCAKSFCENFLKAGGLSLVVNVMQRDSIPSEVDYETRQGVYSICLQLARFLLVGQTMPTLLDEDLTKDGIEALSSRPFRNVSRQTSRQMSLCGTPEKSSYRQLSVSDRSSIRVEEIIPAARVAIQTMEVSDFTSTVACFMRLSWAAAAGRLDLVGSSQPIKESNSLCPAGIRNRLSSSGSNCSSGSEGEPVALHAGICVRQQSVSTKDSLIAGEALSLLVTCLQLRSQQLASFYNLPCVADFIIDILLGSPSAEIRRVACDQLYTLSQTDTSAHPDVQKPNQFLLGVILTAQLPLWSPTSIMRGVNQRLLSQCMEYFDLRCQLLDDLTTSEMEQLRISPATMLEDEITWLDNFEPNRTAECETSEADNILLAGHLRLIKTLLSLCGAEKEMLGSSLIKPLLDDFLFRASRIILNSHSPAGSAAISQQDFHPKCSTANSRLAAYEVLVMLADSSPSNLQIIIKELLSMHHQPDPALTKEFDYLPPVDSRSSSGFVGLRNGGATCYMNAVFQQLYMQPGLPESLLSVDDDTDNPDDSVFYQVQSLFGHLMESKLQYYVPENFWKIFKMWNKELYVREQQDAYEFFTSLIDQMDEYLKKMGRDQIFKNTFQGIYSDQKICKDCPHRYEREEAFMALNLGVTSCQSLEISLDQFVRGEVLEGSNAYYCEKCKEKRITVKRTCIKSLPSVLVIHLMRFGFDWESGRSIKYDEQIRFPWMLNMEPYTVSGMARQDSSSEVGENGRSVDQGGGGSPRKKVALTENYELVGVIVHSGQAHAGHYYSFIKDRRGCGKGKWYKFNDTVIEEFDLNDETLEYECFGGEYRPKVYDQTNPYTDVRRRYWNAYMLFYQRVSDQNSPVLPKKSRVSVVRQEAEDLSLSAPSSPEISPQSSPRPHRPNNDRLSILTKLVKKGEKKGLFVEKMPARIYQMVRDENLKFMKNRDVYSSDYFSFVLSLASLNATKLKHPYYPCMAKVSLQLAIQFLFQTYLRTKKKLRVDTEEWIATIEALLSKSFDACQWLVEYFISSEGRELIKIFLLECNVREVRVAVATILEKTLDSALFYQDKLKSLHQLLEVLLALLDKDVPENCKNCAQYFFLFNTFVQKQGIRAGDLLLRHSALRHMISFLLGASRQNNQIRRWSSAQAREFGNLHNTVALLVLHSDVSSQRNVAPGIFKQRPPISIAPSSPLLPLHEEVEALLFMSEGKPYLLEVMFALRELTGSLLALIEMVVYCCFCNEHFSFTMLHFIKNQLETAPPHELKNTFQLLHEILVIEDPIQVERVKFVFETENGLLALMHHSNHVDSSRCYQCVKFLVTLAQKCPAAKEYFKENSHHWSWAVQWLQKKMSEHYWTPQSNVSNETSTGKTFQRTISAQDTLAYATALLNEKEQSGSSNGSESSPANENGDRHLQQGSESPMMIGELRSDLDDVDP

CN(C)S(=O)(=O)c1ccccc1CNC(=O)CCl
inactive: USP19 0.0268 | USP22 -0.12 | USP24 -0.108 | USP25 -0.258 | USP28 -0.239

Reference: the supplement of paper PMC11732987, “Enantioselective OTUD7B fragment discovery through chemoproteomics screening and high-throughput optimisation” (Communications Chemistry, 2025)
